From PubChem
Hits are enriched below; roughly 12% of the tested compounds scored in any of these assays.
Shiga toxin inh = A qHTS for Small Molecule Inhibitors of Shiga Toxin; hit rate 9.2% among 290,000; Vero cells, Shiga toxin protein synthesis inhibition reporter; inhibition, % at 38.7 µM; in the data active means inhibition mostly above about 28%, no sharp cut-off; inactive means mostly below about 43%; further: 0% is about no effect
FMDV inh = High Throughput Screening for Foot and Mouth Disease Virus Antivirals | FMDV antiviral cell-based qHTS | Potency, µM (top dose mostly 57.9 µM), inactives show at the top dose activity change, negative = inhibition, actives largely listed as inhibitors | hit rate 1.2% among 410,000; calls by dose curve; tested in HEK293T cells; further: read-out not given here; potency means the concentration at half of the fitted maximal effect; on the % scale 0 is the no-effect control and ±100 the full control effect; nearly all actives have a fitted effect of over 45% in size
Sm TGR inh = qHTS Assay for the Inhibitors of Schistosoma Mansoni Peroxiredoxins. Schistosoma mansoni thioredoxin glutathione reductase (TGR), Q962Y6. purified TGR, DTNB reduction, TNB absorbance 405 nm. Potency, µM (series often up to 114 µM), inactives show at the top dose activity change, negative = inhibition, usual class: inhibitors. hit rate 3% among 360,000. AID 485364, 2010; active means well fitted inhibition curve with a large enough effect; inconclusive means small, poorly fitted or top-dose-only effect; inactive means no such curve, though single readings can be large or run the other way; further: potency means the concentration at half of the fitted maximal effect; on the % scale 0 is the no-effect control and ±100 the full control effect; nearly all actives have a fitted effect of over 60% in size
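TGR 20 nM + NADPH 100 uM (dispensed conc.), cpd preinc 15 min RT; start with NADPH (500 uM addition) then DTNB (15 mM addition). Kinetic TNB absorbance, 405 nm filter. Four-parameter Hill fit across titration.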
Cycloheximide cs = Cycloheximide Counterscreen for Small Molecule Inhibitors of Shiga Toxin | cell reporter, cycloheximide protein synthesis inhibition counterscreen | max response, % | hit rate 12% among 300,000 | AID 2314, 2010; in the data active means max response mostly above about 13%, no sharp cut-off; inactive means mostly below about 14%; further: read at 38.3 µM for the half of the compounds with a filed dose; 0% is about no effect
* = called active by the depositor; ? = inconclusive; nt = no result shown; + = active, no number; [ ] = dose if it differs, or a comment.

SMILES | Shiga toxin inh | FMDV inh | Sm TGR inh | Cycloheximide cs
Cc1ccc(C(=O)Nc2ccc3c(c2)OCO3)cc1 | 56 | -51% | -2% | 25*
CCn1nnnc1SCC(=O)c1cccc(OC)c1 | 14 | 31% | -5% | 19*
Fc1ccc2c(c1)-c1nc(-c3ccccc3)cc(-c3ccccc3)c1CO2 | nt | 0% | -3% | nt
Cc1ccc(N2C(=O)CC3(CCCC3)CC2=O)cc1 | 10 | 23% | -5% | 17*
CCn1c(C)c(C)c2cc(C(=O)Nc3cccc(Cl)c3)ccc21 | 37 | 1% | -31% | 21*
Brc1ccc2c(c1)C(OC1CN3CCC1CC3)c1ccccc1CS2 (stereo unspecified) | -22 | -11% | 89µM* | -8
CCCOc1ccc(-c2c(=O)n(O)c3ccccc3[n+]2[O-])cc1 | nt | 22% | -28% | 29*
CCOc1ccc(N(CC)C(=O)CSc2n[nH]c(-c3ccccc3)n2)cc1 | nt | -16% | -3% | nt
CC(C)c1ccc(NC(=O)c2cn(C3CCCC3)c(=O)c3c2c2ccccc2n3C)cc1 | nt | -22% | 3% | nt
NCCc1cnc(-c2cccc(C(F)(F)F)c2)[nH]1 | -18 | nt | nt | 4
CC(O)C(=O)N/N=C/c1cccc(Cl)c1Cl (stereo unspecified) | -18 | 36% | 0% | 20*
CCc1ccc(-c2nc(CS(=O)CC(=O)NCCc3ccc(Cl)cc3)c(C)o2)cc1 (stereo unspecified) | nt | -6% | 32µM* | nt
Cc1cc(C)c(S(=O)(=O)NCCc2sc3nc(-c4ccc(F)cc4)nn3c2C)c(C)c1 | nt | 30% | 0% | nt
CC(C)(C)c1cc(C(c2cccnc2)N2CCN(CCO)CC2)cc(C(C)(C)C)c1O (stereo unspecified) | -23 | nt | 0.45µM* | -7
CN(Cc1ccco1)c1ncnc2ccc(-c3cccc(NS(C)(=O)=O)c3)cc12 | nt | -29% | nt | nt
CCOc1ccc(NC(=O)Nc2cc(C)ccc2F)cc1 | 54* | 63% | 1% | 34*
C=CCc1ccc(OCC(O)CN2CCN(c3ccccc3OC)CC2)c(OC)c1 (stereo unspecified) | 12 | ? | 0% | -3
C/C(CC(=O)Nc1ccccn1)=N\NC(=O)c1cccc(C)c1 | 40* | 2% | 15% | 21*
CC(=O)Nc1ccc(NS(=O)(=O)c2c(C)nc3sccn3c2=O)cc1 | nt | -1% | -2% | nt
CCn1c(CCl)nc2cc(S(=O)(=O)N3CCOCC3)ccc21 | nt | 28µM* | nt | nt
Cc1cc(/C=C2/NC(=O)N(Cc3ccccc3F)C2=O)c(C)n1C(C)C | 28 | 1% | -33% | 5
O=C(NCC1COc2ccccc2O1)c1ccc(Br)s1 (stereo unspecified) | 108* | 40% | -2% | 23*
O=C(Cn1ccsc1=NC(=O)c1ccco1)c1ccccc1 | 32 | -19% | ? | 24*
COC(=O)C1=C(C)NC(C)=C(C(=O)OC)C1c1ccc(-c2cccc([N+](=O)[O-])c2)o1 | -7 | -1% | 40µM* | 5
Cc1cc(Cl)ccc1NC(=O)CN1C(=O)CSc2ccc(S(=O)(=O)N(C)C)cc21 | nt | -22% | 7% | nt
SMILES | Shiga toxin inh | FMDV inh | Sm TGR inh | Cycloheximide cs
Clc1nc(Nc2ccccc2)nc(Nc2ccccc2)n1 | 22 | -5% | -10% | 25*
COc1cc(NC(=O)CCCc2nnc3n(CC(C)C)c(=O)c4sccc4n23)cc(OC)c1 | nt | -11% | -3% | nt
c1ccc(CNc2ncnc3c2ncn3C2CCCCO2)cc1 (stereo unspecified) | 52 | nt | 13%[11.4 µM] | 32*
COC1CCN(C(=O)C2CCC(=O)N(C3CCCCCC3)C2)CC1 (stereo unspecified) | 52* | 32% | -8% | 36*
Cc1ccc(C(=O)Cn2nnc3ccccc32)cc1C | 140* | nt | 8% | 69*
O=C(Nc1cccc(/C=C/c2ccccn2)c1)c1cc(Cl)ccn1 | 43* | 19% | -5% | 29*
COCCCNC(=O)Cn1c(=O)n(-c2ccc(C)c(C)c2)c(=O)c2c3c(sc21)CCCCC3 | nt | -16% | 89µM* | nt
O=[N+]([O-])c1nn(-c2ccccc2)n(O)c1=NCCc1ccccc1 | 112* | 9% | -9% | 25*
O=C(N/N=C/c1ccccc1OC(F)F)NC1CCCCC1 | 11 | -4% | 9% | 2
COc1cccc2c(=O)n(CC(=O)NC3CCCCC3)ccc12 | 5 | 4% | 0% | 9.8*
Cc1ccc(NC(=O)c2snc3ccc(Cl)cc23)cc1C | 32* | 60% | 1% | 38*
CCNC(=O)CC1C(=O)N(c2ccc(F)cc2)C(=O)N1Cc1ccc(OC)c(OC)c1 (stereo unspecified) | nt | 0% | -14% | nt
O=C(c1ccc2ccccc2c1)N1CCc2ccccc21 | 48 | 33% | 56% | 37*
COc1ccc2[nH]c(=O)c(CN(C3CCCCC3)C(c3nnnn3Cc3ccco3)C(C)C)cc2c1 (stereo unspecified) | 20 | 10% | 13µM* | -3
COC(=O)C1=Nc2ccccc2/C1=C\c1c(O)n(-c2ccc(Br)cc2)c(=O)[nH]c1=O | -13 | 20µM* | ? | 1
C/C(CC(=O)Nc1ccccn1)=N\NC(=O)c1ccc([N+](=O)[O-])cc1Cl | 8 | -5% | 1% | -3
Cn1cnc(S(=O)(=O)N2CCCC(C(=O)NCc3ccccc3)C2)c1 (stereo unspecified) | nt | 11% | 4% | nt
COC(=O)C1CCCCN1C(=O)c1cc(COc2cccc3cnccc23)on1 (stereo unspecified) | -12 | nt | -30% | -2
CCN(C(=O)c1ccc2c(c1)N(Cc1cccc(Cl)c1)C(=O)c1ccccc1S2=O)c1ccccc1 (stereo unspecified) | nt | -8% | 7% | nt
NS(=O)(=O)c1ccc(CCNC(=O)c2cc(-c3ccccc3)nc3ccccc23)cc1 | -9 | 0% | -4% | 0
COc1ccc(CN2CCN(c3ncnc4sc5c(c34)CCCC5)CC2)cc1F | nt | ? | 9% | nt
CCCCCCCCCCCCCCCC(=O)OCC(O)C1OC(=O)C(O)=C1O (stereo unspecified) | 9 | nt | nt | 6
CCOC(=O)Cc1c(C(=O)OCC)nnc2c(-c3ccccc3)c(C)nn12 | nt | -20% | 17% | nt
NC(=S)NNC(=O)c1ccccc1Cl | -8 | -11% | 6% | 2
Cc1oc(-c2ccc(Cl)cc2)nc1CS(=O)CC(=O)NCc1ccc(Cl)cc1 (stereo unspecified) | nt | -23% | ? | nt
COc1ccc(-c2nn(-c3ccccc3)cc2/C=N/Nc2cccc(C(=O)O)c2)cc1 | 108* | 49% | -9% | 56*
Cc1nn(-c2ccc(N3CCCCC3)nn2)c(C)c1CCC(=O)Nc1ccccc1F | 63* | -14% | ? | 22*
O=C1CCSC2(C(=O)N(Cc3ccc(F)cc3)c3ccccc32)N1c1ccc(Cl)cc1 (stereo unspecified) | nt | 0% | 4% | nt
